# From the supplement of paper PMC12669032
# Unmarked numbers belong to inactive results.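 The calls were made as follows: active = AUC reduced over 20% with Padj below 0.05 in at least 2 of 3 replicates; inactive = otherwise.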
# Tests used:
# Roseburia intestinalis = experiment: growth AUC relative to DMSO control (median of replicates) (fraction); higher = more growth (less inhibition), active = hit call of the paper; settings: 20 µM; 24 h
# Procedure, shortened: (§1)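 Each value is the median of three biological replicates, grown on separate days, of a gut bacterial monoculture incubated anaerobically at 37 °C in mGAM with 20 µM compound (1% DMSO). Cultures started at OD600 0.05 and were read at OD600 hourly for 24 h, with the minimum OD set to 0. Area under the growth curve was normalised to the plate median of solvent-only wells, or to row and column medians on the industrial chemical plate.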
# Streptococcus salivarius = experiment: as above; settings: 20 µM; 24 h
# Procedure, shortened: as §1
Structure (SMILES),growth AUC (Roseburia intestinalis),growth AUC (Streptococcus salivarius)
C[C@@H](Oc1ccc(Oc2cnc3cc(Cl)ccc3n2)cc1)C(=O)O,1.04,1.01
COC(=O)N(C(=O)N1CO[C@@]2(C(=O)OC)Cc3cc(Cl)ccc3C2=N1)c1ccc(OC(F)(F)F)cc1,0.907,0.873
CN(C)C(=O)Nc1cccc(C(F)(F)F)c1,0.979,0.991
O=C(O)c1nc(Cl)ccc1Cl,1.07,1.02
O=[N+]([O-])NC1=NCOCN1Cc1cnc(Cl)s1,0.941,0.85
CN(C)NC(=O)CCC(=O)O,0.953,0.951
CCO/N=C(\CC)C1=C(O)CC(c2c(C)cc(C)cc2C)CC1=O (configuration not stated),0.945,0.967
CC(C)Oc1cc(-n2nc(C(C)(C)C)oc2=O)c(Cl)cc1Cl,0.931,0.971
O=S1OCC2C(CO1)C1(Cl)C(Cl)=C(Cl)C2(Cl)C1(Cl)Cl (configuration not stated),0.988,0.977
COc1ccccc1N,1.03,0.998
CNC(=O)c1cc(Cl)cc(C)c1NC(=O)c1cc(Br)nn1-c1ncccc1Cl,0.957,0.99
O=C1CCc2cccc3c2N1CC3,0.989,0.941
COc1cc(C)c(C(=O)c2c(OC)ccc(Br)c2C)c(OC)c1OC,0.989,1.01
CCOP(=S)(OCC)SCCSCC,1.02,1.01
CNC(=O)Oc1cccc2c1OC(C)(C)O2,1.01,1
Oc1ccc(-c2ccccc2)cc1,0.947,0.968
CNC(=O)Oc1cccc2ccccc12,0.973,1.03
CNC(=O)Oc1cccc2c1OC(C)(C)C2=O,0.994,0.924

Structure (SMILES),growth AUC (Roseburia intestinalis),growth AUC (Streptococcus salivarius)
CCOP(=S)(OCC)Oc1cc(C)nc(N(CC)CC)n1,0.941,1
c1ccc2c(c1)ccc1c3ccccc3sc21,0.964,1.05
COc1cc(OC)n2nc(S(=O)(=O)Nc3c(Cl)ccc(C)c3Cl)nc2n1,0.999,0.954
CCOP(=S)(OCC)Oc1cc(C)nc(C(C)C)n1,0.984,1.03
O=C(O)C(F)(F)C(F)(F)C(F)(F)C(F)(F)C(F)(F)C(F)(F)F,1.03,1.02
CCOc1nc(NC)nc(NC(=O)NS(=O)(=O)c2ccccc2C(=O)OC)n1,0.992,1.03
CCCCCCCCCCCCCN1CC(C)OC(C)C1 (configuration not stated),0.937,1.01
CC1COC(Cn2cncn2)(c2ccc(Oc3ccc(Cl)cc3)cc2Cl)O1 (configuration not stated),0.823,0.962
CCOP(=S)(OCC)OP(=S)(OCC)OCC,0.984,0.976
CCOP(=S)(OCC)Oc1cnccn1,0.976,1
CC(C)N(C(=O)CCl)c1ccccc1,0.963,1.04
CC1(C)CN=C(NN=C(/C=C/c2ccc(C(F)(F)F)cc2)/C=C/c2ccc(C(F)(F)F)cc2)NC1,0.391 (active),1.1
CS(=O)(=O)c1cc(C(F)(F)F)ccc1C(=O)c1cnoc1C1CC1,1.03,1.01
CNC(=O)O/N=C/C(C)(C)S(C)(=O)=O,1.02,1.04
Cc1cc(C)nc(Nc2ccccc2)n1,0.999,0.995
CCNc1nc(NC(C)C)nc(OC)n1,0.953,0.945
COc1cccc(C(=O)NN(C(=O)c2cc(C)cc(C)c2)C(C)(C)C)c1C,0.985,0.966
COP(=S)(OC)Oc1ccc(C#N)cc1,1.06,0.959
